Reference: PubChem BioAssay AID588346 (National Center for Advancing Translational Sciences (NCATS), 2011)
Records with an inconclusive call do not appear. Activity calls are given as the source filed them. The call rests on the fitted dose curve; in most records, active means well fitted curve in the direction sought with a large enough effect; inconclusive means small, poorly fitted or top-dose-only effect, or another doubt; inactive means no such curve, though single readings can be large or run the other way.

Assay: qHTS Assay for Inhibitors of Histone Lysine Methyltransferase G9a: Hit Confirmation in b-rIgG Counterscreen
Conditions: AlphaScreen b-rIgG bead counterscreen, signal interference; series mostly up to 55.7 µM
Description: Methylated lysines, on the N-terminal tails of histone proteins serve as epigenetic markers to recruit factors that can then modify local chromatin structure to lead to functional consequences. G9a and other members of the SUV39 family of the SET domain-containing superfamily of histone lysine methyltransferases (HMT) have been identified to specifically methylate Lys9 of histone H3 (H3K9). G9a catalyzes the mono- and di-methylation of H3K9 in mammalian euchromatic regions, where the resulting H3K9me2 is indicative of transcriptional repression. […] The inhibition of G9a will result in transcriptional activation and work synergistically with DNA methyltransferase and histone deacetylase inhibitors, to kill cancer cells. This qHTS assay for identification of G9a inhibitors is a chemiluminescence based AlphaScreen (PerkinElmer). Methylation of biotinylated-histone peptide is measured through specific antibody-based detection, in conjunction with streptavidin-coated donor and anti-IgG antibody-coated acceptor beads. The method is particularly well suited for detection of inhibitors acting by the desired histone peptide competitive mechanism and is applicable to testing other HMTs. Although AlphaScreen has significant advantages with its utility in a variety of epigenetic target assays, the primary screening data provided in this deposition should be used with caution due to the prevalence of screening artifacts. Because an AlphaScreen counterscreen is highly recommended to be run against any putative actives to eliminate non specific artifacts, this assay was used as a counterscreen. Quinn et al. A chemiluminescence-based method for identification of histone lysine methyltransferase inhibitors. Mol Biosyst 6(5): 782-8. 2010. PMID: 20567762 [2] Baell,Holloway. New substructure filters for removal of pan assay interference compounds (PAINS) from screening libraries and for their exclusion in bioassays. J Med Chem. 53(7):2719-40. 2010. PMID: 20131845 NIH Chemical Genomics Center [NCGC] NIH Molecular Libraries Probe Production Network [MLPCN] MLPCN Grant: MH084681-02 Assay Submitter (PI): Structural Genomic Consortium - Toronto, Peter Brown
Biotinylated rabbit-IgG (b-rIgG) (Santa Cruz Biotechnology, Inc., Santa Cruz, CA) was added to 1,536-well plates in a 3 uL dispense. Compounds were added in a 23 nL pin-transfer step, and plates were incubated at room temperature for 15 min. Streptavidin-coated donor and anti-rIgG acceptor AlphaScreen beads were added (1 uL) for final concentrations of 20 ug/mL each bead and 1 nM b-rIgG, and plates read on the Envision after a 15 min incubation at room temperature in the dark.

SMILES	outcome
Oc1ccc2c3c1O[C@H]1[C@@H](O)CC[C@@]4(O)C(C2)N(CC2CCC2)CCC314 (some centres not stated)	inactive
C/C(O)=C(\C#N)C(=O)Nc1cc(Br)ccc1Br	inactive
NCCc1c[nH]c2ccc(O)cc12	inactive
CCCN(CCC)CCc1c[nH]c2ccc(C(N)=O)cc12	inactive
CN1CSC(=S)N(C)C1	inactive
COc1ccc(OC)c(N2C(=O)NC(=O)/C(=C\c3ccc([N+](=O)[O-])s3)C2=O)c1	inactive
O=C1NC(=O)N(CCc2ccc(F)cc2)C(=O)/C1=C/C=C/c1ccccc1	inactive
